The results in this text go back to PubChem BioAssay AID743279 (National Center for Advancing Translational Sciences (NCATS), 2014).

Screen size: about 360,000 compounds; about 17,000 (4.7%) were called active. Another 5% or so got no clear call; they are omitted. Only a selection was taken, and actives are over-represented in it overall. Unmarked numbers belong to inactive results. Rule as the data show it: active = activity change below about -50%; inconclusive = mostly about -30% to -49%; inactive = weaker than that.
% is scaled to controls: 0 for no effect and ±100 for the full control effect.

The assay in a line: qHTS for Inhibitors of Inflammasome Signaling: IL-1-beta AlphaLISA Primary Screen. The following applies: THP-1 LPS/ATP IL-1B secretion, 16 h; at 57.5 µM, stronger effect = lower value. An outline of the steps:
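THP-1 cells pretreated 1 hr with compounds (up to 57.5 uM final), then stimulated with LPS (250 ng/mL final) plus ATP (1.25 mM final); secreted IL-1B measured by AlphaLISA after 16 hr, decreased signal indicating inhibition.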
Background: Quantitative high-throughput screening tests each substance at several concentrations.
With `O=C1OC(Cc2ccccc2)C(c2ccccc2)C1=O` (stereo unspecified), the activity change is -4.65%. With `CNc1ccc(SC#N)cc1`, the activity change is -70.1% (active). Turning to `CC1(C(=O)NS(=O)(=O)c2ccc(C#N)cc2)CCN1C(=O)c1ccc(C2CCCCC2)cc1` (stereo unspecified), the activity change is 12.1%. As for `COc1ccc(N2C(=O)c3ccccc3NC2c2ccc(OC)c(CN3CCOCC3)c2)cc1` (stereo unspecified), the figure is -2.56%. With `Cc1c(OC(C)C(=O)N[C@@H](Cc2ccccc2)C(=O)O)ccc2c3c(c(=O)oc12)CCCC3` (stereo partly specified), the activity change is 11.6%. Take `Cc1csc(NC(=O)C2=COCCO2)n1`: the activity change is -3.32%. Take `CC(C)c1cc(C(=O)N/N=C/C(Br)=C/c2ccccc2)n[nH]1`: the activity change is -78.1% (active). Turning to `CC1(C(=O)NS(=O)(=O)C2CC2)CCCN(C(=O)CSc2ccccc2)C1` (stereo unspecified), the activity change was 10.6%.

As to `CCC(=O)N(Cc1cc2ccccc2[nH]c1=O)c1ccc(OC)cc1`, the activity change was -28.7%.

As for `CC(C)NC(=O)N1Cc2cc(C(=O)NCC(F)(F)F)nc(-c3cccc(-c4cc5ccccc5o4)c3)c2[C@@H]1CCO`, the activity change is -22.8%. Regarding `CN(CC(=O)Nc1ccccc1[N+](=O)[O-])Cc1ccc(Br)cc1`, the activity change is -6.83%.

In the case of `C=CCN(CC=C)C(=O)COC(=O)c1n[nH]c2ccccc12`, the activity change was 18.7%. As to `O=C1OCCN1C(=O)[C@H]1[C@H](c2ccc(Cl)cc2)C(c2cccc(Cl)c2)=NN1c1ccc(Br)cc1`, the activity change was -23.1%. Regarding `CCc1nc2c(OCc3cccc(OC)c3)cccn2c1N(C)C(=O)C(C)C`, the activity change is 51.9%. On to `Cc1cccc(C)c1NC(=O)CNC(=O)c1c(C)nn(-c2ccccc2)c1C`, for which the activity change was -13.7%. For the molecule `Cc1cc(Br)cn2c(Cc3ccccc3C(F)(F)F)c(-c3ccc(Cl)cc3)nc12`, the activity change is 25.9%.

For `COc1ccc(NC(=O)C2(C)Cc3c(-c4cccc(NC(C)=O)c4)ccnc3O2)cc1OC` (stereo unspecified), the activity change was -4.57%.

Turning to `CCOC(=O)C1(Cc2ccc(Cl)cc2)CCN(C(=O)C2=NNC(=O)CC2)CC1`, the activity change was 5.99%.

For `CCC(C)(C)n1nnnc1CN1CCN(c2nc3ccc(C)cc3cc2C#N)CC1`, the activity change is -68.2% (active). As to `CN(NC(=O)c1ccccc1F)c1nc(C(F)(F)F)nc2ccccc12`, the activity change is 94.2%.

As for `Cc1cc(Br)ccc1NC(=O)CCCOc1cc(=O)n(C)c2ccccc12`, the activity change was -13.4%. Consider `CCCCC(C(=O)OCC(=O)c1ccc(OC)cc1)N1C(=O)c2ccccc2C1=O` (stereo unspecified), for which the activity change is -57.4% (active). For the molecule `CCn1cc(C(=O)NCC2CCCO2)c(=O)c2cc(S(=O)(=O)N3CCCCC3)ccc21` (stereo unspecified), the activity change was -22.1%.

In the case of `NC(=O)C1(Nc2ccc([N+](=O)[O-])cc2)CCCC1`, the activity change is -4.02%. Under `CCC(c1nc2ccccc2[nH]1)n1c(=O)c(-c2cccs2)nc2ccccc21` (stereo unspecified) stands -20%; under `Cc1ccnc(SC2CC(=O)N(c3ccccc3)C2=O)n1` (stereo unspecified), -12.7%; under `C/C(=N/N1CCN(Cc2cccc3ccccc23)CC1)c1cccnc1`, 0%.

For `CCCOc1ccc(NC(=O)C2CCCNC2=O)cc1` (stereo unspecified), the activity change was -6.06%. For the molecule `Cc1ccc(C(=O)N2CCC(n3nccc3NC(=O)Nc3cccc(F)c3)CC2)cn1`, the activity change is 8.12%. For the molecule `CCCNC(=O)CCc1c(C)nc2c(c(C)nn2-c2ccccc2)c1C`, the activity change is -2.57%. Under `CCC(=O)Nc1ccc(C(=O)CSc2nnc(CNc3ccc(Cl)cc3)o2)cc1OC` stands -55.7% (active). With `CCOC(=O)C(NC(=O)CC(C)C)(Nc1sc2c(c1C(N)=O)CCCC2)C(F)(F)F` (stereo unspecified), the activity change entry was “inactive”. Consider `COc1ccc(Br)cc1/C=N/Nc1ccc(S(=O)(=O)Nc2ccccc2C(=O)O)cc1[N+](=O)[O-]`, for which the activity change is 0%. Under `Cc1ccc(NC(=O)N2CCC(c3nc4c(nnn4Cc4c(F)cccc4Cl)c(=O)[nH]3)CC2)cc1` stands -69% (active); under `Cc1nc(CN2CCN(C(=O)CCc3nnc(Cc4c[nH]c5ccccc45)o3)CC2)cs1`, 21.5%; under `COc1cc(/C=C2\SC(=O)NC2=O)ccc1OCc1ccc(Cl)nc1`, 11.8%. As for `CC(=O)NC(c1ccccc1)c1nc(-c2ccccc2C)cs1` (stereo unspecified), the figure is 0.953%; as for `COc1ccc(C(CNC(=O)c2ccc(OCc3cscn3)cc2)N2CCCC2)cc1` (stereo unspecified), -24.7%. In the case of `CC(=O)c1c(C)[nH]c(C(=O)COC(=O)CCOc2ccc(C)cc2)c1C`, the activity change is -89.1% (active). With `CN1CCN(Cc2c(O)ccc3c2oc(=O)c2ccccc23)CC1`, the activity change was -65.7% (active).

Consider `CC1CCCN(C(=O)Cn2c(=O)oc3cc(S(=O)(=O)N4CCCCC4C)ccc32)C1` (stereo unspecified), for which the activity change is 11.7%.

On to `OC(CNCC1CCCO1)Cn1c2ccc(Br)cc2c2cc(Br)ccc21` (stereo unspecified), for which the activity change is -62.5% (active). `CC(C)c1ccccc1OCC(O)CN(CC(O)COc1cccc2ccccc12)C(C)C` (stereo unspecified): the activity change is -104% (active). Turning to `Cc1oc(C)c(C(=O)NCCCC(=O)O)c1C(=O)NCCCC(=O)O`, the activity change was 18.8%. As for `NC1=C([N+](=O)[O-])C(c2ccccc2)C2=C(CCCC2=O)O1` (stereo unspecified), the activity change was 23.3%. As for `CC1Cc2nc(SCC(=O)Nc3ccccc3F)n(C)c(=O)c2S1` (stereo unspecified), the figure is 11.4%. On to `COc1ccc(C(=O)NCC[N+](C)(C)C)cc1`, for which the activity change was 22.2%. `O=C(Nc1cccc(-c2cscn2)c1)C1CCN(Cc2ccsc2)CC1`: the activity change was -28.7%.

In the case of `CCOc1cc(/C=N/NC(=O)CN2CCCCC2)ccc1O`, the activity change was 2.69%. As for `Cc1cc(C)c(-c2c(O)c3ccccc3n(C)c2=O)c(C)c1`, the figure is 13%; as for `Cc1ccc(NC(=O)CN2CCc3ccccc3C2)cc1`, 7.54%; as for `O=C(NCc1ccccc1)C1=C[C@@H](c2ccc(C(F)(F)F)cc2)C[C@@H](OCc2ccc(CO)cc2)O1`, -53.9% (active). With `Cn1ncc(Br)c1C(=O)NC1CCCC1`, the activity change is -17.3%. Consider `Nn1c(SCC(=O)Nc2nccs2)nnc1-c1ccco1`, for which the activity change was -6.29%.

Turning to `CCNC(=O)CCc1nc(-c2ccc(C(C)(C)C)cc2)no1`, the activity change is -3.31%. Take `CCc1cc(C(N)=O)c(NC(=O)c2ccc(OC)cc2)s1`: the activity change is -102% (active). Take `COc1ccc(-c2nnc(-c3ccc4ccccc4c3)o2)cc1`: the activity change was -20.9%.

On to `Cc1ccc(OCCC(=O)OCC(=O)N2c3ccccc3NC(=O)C2(C)C)cc1`, for which the activity change was 11%. For the molecule `COc1ccc(CCN2C(=O)C(C)=C(C)C2=O)cc1OC`, the activity change is -6.73%. For `COc1cc(/C=C2/C(=O)ON=C2C)ccc1OCc1cccc(F)c1`, the activity change is -6.27%. As to `Cc1cccc2sc(N(CCCN(C)C)C(=O)CCS(=O)(=O)c3ccccc3)nc12`, the activity change was -96.3% (active).
